Inconclusive results are not listed. A call without a number means that no potency is given here. Calls of active or inactive are those of the source. Calls follow the shape of the dose curve; as a rule, active = well fitted inhibition curve with a large enough effect; inconclusive = small, poorly fitted or top-dose-only effect; inactive = flat fitted curve, though single readings scatter.

The test concerns the target Calcium and integrin-binding protein 1 (Homo sapiens) (UniProt Q99828). Put plainly: Primary qHTS for Identification of Calcium Integrin Binding Protein 1 (CIB1) Competitor (AID 1508620). Also: top concentration of the series differs between compounds. In a few lines:
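Fluorescence polarization competition: GST-tagged CIB1 (1 uM final) preincubated with compound 15 min at room temperature, then FITC-labelled alphaIIb peptide (100 nM final) added. After 15 min at room temperature, polarization read at Ex 480/Em 540.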

Chain of Calcium and integrin-binding protein 1 (Homo sapiens) (Q99828 whole entry, looked up): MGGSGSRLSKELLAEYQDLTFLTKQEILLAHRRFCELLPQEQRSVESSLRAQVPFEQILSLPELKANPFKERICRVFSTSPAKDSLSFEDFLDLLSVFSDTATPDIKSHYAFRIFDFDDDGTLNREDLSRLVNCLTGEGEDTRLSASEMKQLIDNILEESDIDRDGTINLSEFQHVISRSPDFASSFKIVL

Consider `CC(C)Oc1ccc(-c2csc(N3CCC(C(N)=O)CC3)n2)cc1`, for which the Potency result is “inactive”. Then `Oc1ccc(CNc2ccccc2Cl)c2cccnc12`, with “inactive”; and `C[C@@H]1CN(S(=O)(=O)c2c(F)cccc2F)CCN1S(=O)(=O)c1ccc2c(c1)OCCO2`, with “inactive”; and `O=C(O)Cc1cc(F)c(S(=O)(=O)N2CCN(S(=O)(=O)c3ccc4c(c3)OCCO4)CC2)cc1F`, with “inactive”. Then `CC(=O)Nc1sc2c(c1-c1ccco1)CCNC2`, with “inactive”. In the case of `COc1ccc(NC(=S)N2CCN(c3cccc(C(F)(F)F)c3)CC2)nc1` it was “inactive”; in that of `CSc1ccc(-c2cnc(N3CCC(C(N)=O)CC3)s2)cc1`, “inactive”. With `CN1CCN(c2ccc(NC(=O)c3cccs3)cn2)CC1`, the Potency entry was “inactive”. In the case of `COc1ccc(NC(=O)CN2C(=O)N/C(=C\c3cccn3-c3ccc(C(=O)NC#N)cc3)C2=O)cc1` it was “inactive”. Then `O=C1CCCC2=C1C(c1[nH]ncc1Cl)N=C(Nc1nc3ccc(Cl)cc3o1)N2` (stereo not given), with “inactive”. In the case of `Cc1cc(C)n2ncc(C(=O)Nc3ccc4c(c3)OCCO4)c2n1` it was “inactive”. As to `O=C(/C=C/c1ccc(OC(F)(F)F)cc1)Nc1cccc([S+](=O)([O-])Nc2ccccc2F)c1`, the Potency result was “inactive”. Turning to `Cn1c2ccsc2c2cnn(Cc3ccccc3F)c(=O)c21`, the Potency entry is “inactive”.

With `O=c1[nH]c2ccc(S(=O)(=O)N3CCN(S(=O)(=O)c4c(F)cccc4F)CC3)cc2[nH]c1=O`, the Potency entry was “inactive”. Then `O=C(c1ccco1)N1CCN(c2nc(-c3ccc(Br)cc3)cs2)CC1`, with “inactive”. Then `CC(C)CC(OC(=O)CNC(=O)c1ccccc1)C(=O)Nc1cc(C(F)(F)F)ccc1Cl` (stereo not given), with “inactive”; and `Cc1cnc(-c2ccccc2C2COC2)nc1NCc1ccc(-n2ccnn2)cc1`, with “inactive”. In the case of `Cc1cnc(-c2ccccc2CO)nc1NCC1CCN(c2cccnc2)CC1` it was “inactive”; in that of `COc1ccc(Nc2cc(O)c3ncccc3c2)cc1`, “inactive”. Regarding `Cc1cccc(-n2cnc3cc(C(=O)N4CCCC(c5ccccc5)C4)ccc32)c1` (stereo not given), the Potency result is “inactive”. Then `N/C(=N\c1nnc(-c2ccncc2)s1)Nc1ccc(F)c(C(F)(F)F)c1`, with “inactive”; and `Cc1cc(C)nc(NC(=S)N2CCN(c3cccc4[nH]ccc34)CC2)c1`, with “inactive”. In the case of `NC(=O)C1CCN(c2nc(-c3cccc(C(F)(F)F)c3)cs2)CC1` it was “inactive”; in that of `O=c1cc(CN2CCCN(c3ccc(C(F)(F)F)cn3)CC2)nc2ccccn12`, “inactive”; in that of `O=[S+]([O-])(Nc1ccc(N2CCNCC2)cc1)c1ccc(NCc2ccc(Cl)cc2O)cc1`, “inactive”. Then `CN(C)c1ccc(C2N=C(Nc3nc4ccccc4o3)NC3=C2C(=O)CCC3)cc1` (stereo not given), with “inactive”. Regarding `CN(C)CCCNC(=O)c1ccc(-c2cnc3c(O)cccc3c2)cc1`, the Potency entry was “inactive”. For the compound `Cc1nnc(-c2cnn(C)c2N)n1Cc1cncn1C`, the Potency result was “inactive”. In the case of `O=[S+]([O-])(Nc1ccc2ccccc2c1)c1ccc(NCc2ccc(Cl)cc2O)cc1` it was “inactive”. In the case of `Cn1nnnc1Sc1ncnc2scc(-c3ccccc3[N+](=O)[O-])c12` it was “inactive”; in that of `COc1ccc2cc3cc(C(=O)Nc4ccc(F)cc4)sc3nc2c1`, “inactive”; in that of `CC(C)c1cc2c(s1)c1cnn(Cc3ccccc3F)c(=O)c1n2C`, “inactive”. In the case of `COc1cc2ncnc(N(C)Cc3cccs3)c2cc1-c1ccc2c(c1)OCO2` it was “inactive”. On to `CC(=O)Nc1ccc(CNc2ncnc3ccc(-c4c(C)noc4C)cc23)cc1`, for which the Potency result is “inactive”. Then `Cc1ccc(NC(=O)CN2C(=O)N/C(=C\c3cccn3-c3ccc(C(=O)NS(C)(=O)=O)cc3)C2=O)cc1`, with “inactive”; and `COc1cccc(CNc2ccc(S(=O)(=O)Nc3ncc(C)s3)cc2)c1O`, with “inactive”; and `COc1ccc(CNc2ccc(S(=O)(=O)Nc3nccs3)cc2)cc1O`, with “inactive”. In the case of `Cc1cccc(OC2=NS(=O)(=O)c3ccccc32)c1` it was “inactive”; in that of `COc1ccc(C2Nc3ccccc3C(=O)N2CCc2ccc(Cl)cc2Cl)cc1COc1ccc(NC(C)=O)cc1` (stereo not given), “inactive”. In the case of `COc1ccc(-c2nnc3n2N=C(c2c(OC)cccc2OC)CS3)c(OC)c1` it was “inactive”; in that of `C/C(=C\c1cccc(C(F)(F)F)c1)C1Nc2cccc3cccc(c23)N1`, “inactive”; in that of `CCOC(=O)c1c(-c2ccccc2)no[n+]1[O-]`, “inactive”. With `CN(C)c1cnc2c(O)ccc([S+](=O)([O-])Nc3ccccc3F)c2c1`, the Potency entry is “inactive”. In the case of `Cc1ccc(CN(C)c2ncnc3ccc(-c4ccc(CO)o4)cc23)o1` it was “inactive”; in that of `O=C(C1CCN(c2nc(-c3ccc(Br)cc3)cs2)CC1)N1CCNCC1`, “inactive”. For `Nc1ccc(C(=O)Nc2ccc(-c3nc4ccccc4[nH]3)cc2)cc1Cl`, the Potency result was “inactive”. Turning to `Cn1c2cc(Br)sc2c2cnn(Cc3c(F)cccc3F)c(=O)c21`, the Potency result was “inactive”. In the case of `Cc1cc(C)nc(/N=C(\NC#N)N2CCN(c3cccc(C(F)(F)F)c3)CC2)c1` it was “inactive”; in that of `O=C(Nc1ccc(N2CCOCC2)c(F)c1)Nc1nnc(-c2ccncc2)s1`, “inactive”. Then `Cc1ccc(S(=O)(=O)Nc2ccc(C(=O)Nc3ncc(-c4ccccc4)s3)cc2)cc1`, with “inactive”; and `N#Cc1ccc(C(=O)NCC(=O)OC(C(=O)Nc2cc(C(F)(F)F)ccc2Cl)c2ccccc2)cc1` (stereo not given), with “inactive”; and `COc1ccc(C2NC(=O)c3ccccc3N2)cc1COc1ccc(NC(C)=O)cc1` (stereo not given), with “inactive”. In the case of `Cc1ccc2nc3sc(C(=O)NCCN4CCOCC4)cc3cc2c1` it was “inactive”; in that of `CN(C)C1CCN(Cc2cc(COCc3ccccc3)c3cccnc3c2O)C1` (stereo not given), “inactive”. For `CC(=O)Nc1sc2c(c1-c1ccc3nsnc3c1)CCNC2`, the Potency result was “inactive”.

For `O=C1CCCC2=C1C(c1[nH]ncc1Cl)N=C(Nc1nc3ccccc3s1)N2` (stereo not given), the Potency result is “inactive”.

Consider `Fc1cc(Nc2nc(-c3ccncc3)nc3ccccc23)ccc1-c1cccnc1`, for which the Potency entry is “inactive”. Then `COc1ccc(CN(Cc2ccccc2)C(=O)c2ccccc2O)cc1`, with “inactive”. On to `N#Cc1c(-c2ccc(Cl)c([N+](=O)[O-])c2)no[n+]1[O-]`, for which the Potency entry is “inactive”.

Regarding `Cc1cnc(NC(=O)c2ccc(-c3cccc([N+](=O)[O-])c3)o2)s1`, the Potency entry is “inactive”.

The values above are taken from PubChem BioAssay (NCATS).
